# The entries come from a sample that favours hits as a whole.
# CBX7 inh – blocks human CBX7 binding to H3K27me3 peptide. actives 1.1% (n = 66,000). normalised signal (fraction of DMSO) (concentration not given with the values). AlphaScreen His6-CBX7 / biotin-H3K27me3 peptide binding; stronger effect = lower value. AID 1224903; in the data active means normalised signal below about 0.5
# Target sequence (O95931 whole entry, looked up): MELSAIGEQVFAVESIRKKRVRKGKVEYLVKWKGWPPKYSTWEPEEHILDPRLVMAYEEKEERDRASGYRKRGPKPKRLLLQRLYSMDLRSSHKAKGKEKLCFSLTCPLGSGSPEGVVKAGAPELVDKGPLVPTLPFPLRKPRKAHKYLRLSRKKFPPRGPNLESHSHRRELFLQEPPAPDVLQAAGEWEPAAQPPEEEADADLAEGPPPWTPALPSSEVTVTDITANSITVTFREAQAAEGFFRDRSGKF
# * hit, by the source's call; ! = repeats disagree.
SMILES,CBX7 inh
CCOC(=O)c1cnc2c(C)cc(C)cc2c1Nc1ccc(Cl)cc1,1.24
COc1ccc(CCNc2oc(COc3ccc(C)cc3)nc2C#N)cc1OC,0.482*
CC(C)OCCCNC(=O)c1cc(=O)[nH]c2ccc(S(=O)(=O)N3CCCCCC3)cc12,0.947
Cc1cc2ncn(CC(O)COc3ccccc3C)c2cc1C (stereo not given),0.172*
CCOC(=O)c1cnc2ccc(OCC)cc2c1Nc1ccc(F)c(Cl)c1,0.397*
CCN(CC)CCNC(=O)c1cc(Nc2ccc(C)cc2C)nc2ccccc12,1.05
C=CCn1c(SCC(=O)Nc2ccc(C(C)=O)cc2)nnc1-c1cccnc1,0.973
CC(=O)NC(CCS(C)(=O)=O)C(=O)Nc1nc2ccccc2s1 (stereo not given),1.01
COC(=O)c1c[nH]n2c(NC3CCCCC3)c(-c3cccs3)nc12,0.519
COc1ccc(NC(=O)[C@H](CSCc2ccccc2)N2Cc3ccccc3C2=O)cc1Cl,0.87
Cc1ccc(Nc2c(-c3cccc(Br)c3)nc3cc(C)ccn23)cc1,0.794
COc1ccc(N(C)C(=O)CCc2nc(-c3ccccc3F)no2)c(OC)c1,1.09
Cc1ccccc1OCCCCCc1c(C)n[nH]c1C,0.975
COc1ccc(OC)c(Nc2cc(C(=O)NCC3CCCO3)c3ccccc3n2)c1 (stereo not given),0.869
COc1ccc(-c2ccc(=O)n(CC(=O)Nc3ccc(C)cc3)n2)cc1,0.999
O=C(CC1(O)C(=O)N(Cc2ccccc2)c2ccccc21)c1cccnc1 (stereo not given),0.94
O=C(NCc1cccnc1)[C@H](Cc1ccccc1)N1Cc2ccccc2C1=O,0.973
COc1ccccc1-n1cnc2cc(NCc3ccc(Cl)cc3)ccc21,0.714
CCCc1nc2ccccc2n1CC(O)COc1c(C)cc(C)cc1C (stereo not given),0.933
CCCCC(=O)Nc1cccc(-c2csc(-c3ccccc3)n2)c1,1.1
CCOC(=O)c1cnc2ccc(OC)cc2c1Nc1ccc(C)cc1,0.989
COc1ccc(NC(=O)CSc2nnc(CNC(=O)c3ccccc3F)o2)cc1,1.02
Cc1nc2c(-c3ccccc3)c(C)nn2c(C)c1CCC(=O)Nc1ccccn1,1.01
O=C(Nc1ccc(Cl)cc1)Nc1ccc(Nc2ccccc2)cc1,0.885
O=C(Nc1nnc(-c2ccccc2)o1)c1ccc(F)c(S(=O)(=O)N2CCOCC2)c1,0.117*!
SMILES,CBX7 inh
COc1ccccc1CNS(=O)(=O)c1ccc2[nH]cc(C(=O)O)c(=O)c2c1,0.712
CC(=O)Nc1ccc(-c2nc(-c3ccccc3)c3ccccc3n2)cc1,1.02
Cc1ccn2c(-c3csc(Nc4ccccc4)n3)c(C)nc2c1,0.845
CCOc1cc2c(cc1OCC)C1C(C(=O)Nc3cc(C)ccn3)c3ccccc3C(=O)N1CC2 (stereo not given),0.192*
CCCn1cnc2cc(NCc3ccc(OC)cc3OC)ccc21,0.878
Cc1cccc2nc(-c3ccccn3)c(Nc3ccc(C(C)C)cc3)n12,0.106*
CCC(=O)N1CCc2cc(Br)cc(S(=O)(=O)NCCCN(CC)c3ccccc3)c21,0.869
c1ccc(CN2CCC(NCCc3ccc4c(c3)OCO4)CC2)cc1,0.483*
CCCCOCC(O)CN1CCN(C(C)=O)CC1 (stereo not given),1.05
CN(C1CCCCC1)S(=O)(=O)c1ccc(C(=O)Nc2ccccc2-c2nc3ccccc3[nH]2)cc1,0.931
COc1ccc(Nc2c(-c3ccccn3)nc3ccc(Br)cn23)cc1,0.838
O=C(Nc1ccc(F)cc1)C(Cc1ccccc1)NS(=O)(=O)c1cccc2cccnc12 (stereo not given),1.13
O=C(Nc1nnc(-c2ccc(Cl)s2)o1)c1ccc(S(=O)(=O)N2CCCC2)cc1,0.0464*
Cc1cccc(Nc2nc3nonc3n3cnnc23)c1C,0.983
Fc1ccc(Nc2nc(-c3ccc(Cl)cc3)cs2)cc1,0.822
COc1ccccc1N1CCN(c2ncc(C(=O)Nc3ccc(C(F)(F)F)cc3)c3ccccc23)CC1,0.925
CCS(=O)(=O)NC(C)C(c1cccs1)N1CCN(c2ccccc2)CC1 (stereo not given),0.978
CC(=O)N1c2ccc(S(=O)(=O)N3CCN(c4ccc(Cl)cc4)CC3)cc2CC1C (stereo not given),0.903
CCOC(=O)c1cnc2ccc(OC)cc2c1Nc1ccc(N(C)C)cc1,0.258*
Cc1ccc2oc(-c3cccc(NC(=O)c4ccc(C)c(Cl)c4)c3)nc2c1,1.16
CCCCCCCNC(=O)CC(C(=O)N1CCc2ccccc21)n1ccnc1 (stereo not given),0.876
Brc1ccc(Nc2nc(-c3ccc(Br)cc3)cs2)cc1,0.657
COC(=O)c1c[nH]n2c(NC3CCCC3)c(-c3cccc(OC)c3)nc12,0.383*
Cc1ccccc1-c1nc(CS(=O)(=O)CC(=O)N2CCN(Cc3ccccc3)CC2)c(C)o1,0.694
CCOC(=O)c1cnc2ccc(Cl)cc2c1Nc1ccc(N2CCOCC2)cc1,0.579
SMILES,CBX7 inh
O=C(Nc1nc(-c2ccncc2)cs1)c1ccc(S(=O)(=O)N2CCCc3ccccc32)cc1,0.863
COc1cc(OC)c(NC2c3ccccc3C(=O)N2c2ccc(C)cn2)cc1Cl (stereo not given),0.414*
COc1ccc(NC(CNS(=O)(=O)c2ccc(Cl)cc2)c2ccccc2)cc1 (stereo not given),0.536
CCOc1ccc(CCNC(=O)CCCc2cn(C)c3ccccc23)cc1OCC,1.01
CC1CCCN(S(=O)(=O)c2ccc(C(=O)Nc3nnc(-c4ccccc4Cl)o3)cc2)C1 (stereo not given),0.0102*
CC1CCN(S(=O)(=O)c2ccc(C(=O)Nc3nc(-c4ccccn4)cs3)cc2)CC1,0.962
Brc1ccc(-c2csc(Nc3ccc4c(c3)OCO4)n2)cc1,0.351*!
O=S(=O)(NCC(Nc1ccccc1)c1ccccc1)c1ccc(Cl)cc1 (stereo not given),0.984
COc1ccc(-c2nc(-c3ccccc3)c(-c3ccc(Cl)cc3)[nH]2)cc1,0.743
O=C(NCc1ccc(F)cc1)[C@H](Cc1ccccc1)N1Cc2ccccc2C1=O,0.94
O=C(Cn1c(SCc2ccccc2F)nc2ccncc21)Nc1ccc(Cl)cc1F,1.03
Cc1cc(N2CCN(C)CC2)nc2ccc(NC(=O)C(C)Oc3ccc(Cl)cc3Cl)cc12 (stereo not given),1.06
CCCCNS(=O)(=O)c1ccc2nc(-c3cccnc3)cc(C(=O)O)c2c1,1.12
O=C1c2ccccc2NC(c2ccccc2)N1c1ccccn1 (stereo not given),1.08
COc1ccc(Nc2ncc(C(=O)Nc3cccc(Cl)c3)c3ccccc23)cc1,0.2*
O=C1CN(C(=O)COc2ccccc2)C(c2ccc(F)cc2)c2cc(Cl)ccc2N1 (stereo not given),0.733
COC(=O)c1c[nH]n2c(NC3CCCCC3)c(-c3ccc(OCCC(C)C)c(OC)c3)nc12,0.369*
O=C1CCCc2nc(Nc3nc4ccccc4s3)ncc21,1.05
CCCOc1ccc(C2Nc3ccccc3NC3=C2C(=O)CC(c2ccc(OC)cc2)C3)cc1 (stereo not given),0.781
CCCN(CCC)S(=O)(=O)c1ccc(C(=O)Nc2nnc(-c3ccc(Cl)s3)o2)cc1,1.02
COc1ccc(NC(=O)c2cn(-c3ccc(C)c(C)c3)c(=O)c3ccccc23)cc1OC,1.02
Cc1ccc(-c2nc(CSCC(=O)NCc3ccc4c(c3)OCO4)c(C)o2)cc1,1.14
Cc1nc2sccn2c1-c1csc(Nc2cccc(O)c2)n1,0.271*!
Cc1ccc(NC(=O)CSc2ccc3nnc(-c4ccccc4)n3n2)cc1,1.02
O=C(CNC1CCCCC1)Nc1c2c(nc3c1CCC3)CCC2,0.565
CC(C)(C)c1ccc(OCCn2c(=N)n(CC(N)=O)c3ccccc32)cc1,0.943
Cc1cc(C)n(Cc2ccccc2Cl)c(=O)c1C#N,1.07
Cc1ccc(Nc2nc(-c3c(C)nc4sccn34)cs2)c(C)c1,0.421*!
COc1ccccc1C(NC(=O)C(C)C)c1cc(Cl)c2cccnc2c1O (stereo not given),0.715
Cc1ccccc1Nc1c(-c2cccnc2)nc2cccc(C)n12,0.924

# Screens deposited in PubChem BioAssay by Bradner/Qi Labs at DFCI.
